# Measured values: PubChem BioAssay (NCATS)
# Results filed as inconclusive are left out. A call without a number means that no potency is given here. Calls of active or inactive are those of the source. Calls follow the shape of the dose curve; as a rule, active = well fitted inhibition curve with a large enough effect; inconclusive = small, poorly fitted or top-dose-only effect; inactive = flat fitted curve, though single readings scatter.
# Target: Phenylethanolamine N-methyltransferase (Homo sapiens) (UniProt P11086)
# Assay: Confirmatory Screen for Target Class Profiling of Small Molecule Inhibitors of Methyltransferases (AID 1745852)
# Details: MTase-Glo luminescence, SAH detection, recombinant enzyme; measured here: PNMT max response; stronger effect = lower value
# Sequence of Phenylethanolamine N-methyltransferase (Homo sapiens) (P11086 whole entry, looked up): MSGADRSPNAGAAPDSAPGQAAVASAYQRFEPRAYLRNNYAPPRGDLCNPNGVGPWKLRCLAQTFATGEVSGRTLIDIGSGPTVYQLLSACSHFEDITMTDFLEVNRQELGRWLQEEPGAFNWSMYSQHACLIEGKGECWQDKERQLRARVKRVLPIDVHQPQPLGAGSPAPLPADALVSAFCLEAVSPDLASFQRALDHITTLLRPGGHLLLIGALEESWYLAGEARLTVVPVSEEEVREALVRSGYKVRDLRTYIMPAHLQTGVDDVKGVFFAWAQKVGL
row,SMILES,activity
1,Fc1cc(F)c2c(c1)C1C=CCC1C(c1cccnc1)N2 (stereo unspecified),-0.468%
2,CCCN(CCC)[C@@H]1CCc2ccc3[nH]c(C#N)cc3c2C1,-4.55%
3,C#C[C@]1(O)CC[C@H]2[C@@H]3CC[C@H]4Cc5nc6nc7ccccc7n6cc5C[C@]4(C)[C@H]3CC[C@@]21C,-31.4%

# Target: Glutathione peroxidase 1 (Homo sapiens) (UniProt P07203)
# Assay: Primary qHTS Assay for Inhibitors of Recombinant Selenoprotein Glutathione Peroxidase 1 (GPX1) (AID 1845191); also: nearly all actives have a fitted effect of over 65% in size
# Details: recombinant GPX1, GR-coupled NADPH fluorescence, 15 min; series mostly up to 48.8 µM
# Outline: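 Recombinant GPX1 (10 nM final) was preincubated with compound for 30 min at room temperature, then reacted with 1 mM GSH, 0.5 mM CHP, 0.5 mM NADPH and 100 nM glutathione reductase; NADPH fluorescence (340/450 nm) was read at 0 and 15 min.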
# Sequence of Glutathione peroxidase 1 (Homo sapiens) (P07203 whole entry, looked up): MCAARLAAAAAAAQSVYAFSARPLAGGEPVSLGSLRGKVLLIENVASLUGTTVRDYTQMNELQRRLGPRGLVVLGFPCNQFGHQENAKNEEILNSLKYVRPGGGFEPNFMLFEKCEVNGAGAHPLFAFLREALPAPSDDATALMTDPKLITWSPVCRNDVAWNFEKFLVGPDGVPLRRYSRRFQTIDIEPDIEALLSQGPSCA
row,SMILES,Potency
1,CC1=CC(=O)[C@@H](O)[C@@]2(C)C1C[C@H]1OC(=O)[C@H](O)[C@@]3(O)[C@@H](C)[C@@H](O)[C@H](O)C2[C@@]13C (stereo partly specified),inactive
2,CN(Cc1cccc(-c2ccncc2)c1)C(=O)Oc1ccc(-c2ccc(C(N)=O)cc2)cc1,inactive
3,CN(C(=O)C(c1ccccc1)c1ccccc1)[C@H](CN1CC[C@H](O)C1)c1ccccc1,inactive
4,C/C=C(\C)C(=O)OC1CC2C(CC=C3CC(OC4CC(OC)C(OC5CC(OC)C(OC6CC(OC)C(OC7CC(OC)C(O)C(C)O7)C(C)O6)C(C)O5)C(C)O4)CCC32C)C2(O)CCC(C(C)=O)C12C (stereo unspecified),inactive
5,COC1CC(O[C@H]2CC[C@@]3(C)C(CCC4C3CC[C@]3(C)C(C5=CC(=O)OC5)CCC43O)C2)OC(C)C1OC1OC(COC2OC(CO)C(O)C(O)C2O)C(O)C(O)C1O (stereo partly specified),inactive
6,C[C@@H]1O[C@@H](OC2CCC3(C=O)C(CCC4C3CCC3(C)C(C5=CC(=O)OC5)C(O)CC43O)C2)[C@H](O)[C@H](O)[C@H]1O[C@@H]1O[C@H](CO)[C@@H](O)[C@H](O)[C@H]1O (stereo partly specified),inactive
7,Cc1c(N[C@@H](c2nnc(-c3ccc(C#N)cc3)o2)[C@H](C)O)ccc(C#N)c1Cl,inactive
8,C=C1C(=O)CC2OC2(C)CC2OC(=O)C(=C)C2C(O)C1OC(=O)/C(C)=C\C (stereo unspecified),inactive
9,CN1C(=O)[C@@H](Cc2c[nH]c3ccccc23)N=C(c2ccccc2F)c2ccccc21,inactive
10,C=C(C)[C@@]12O[C@@H]1[C@@]1(C)C(=CC2=O)CC[C@@H](OC(C)=O)[C@@H]1C,inactive
11,c1ccc([C@@H]2C[C@H]2NC2CCNCC2)cc1,inactive
12,CC[C@H](O)[C@@H](C)[C@H]1O[C@@H]1C[C@H](C)/C=C/C=C(\C)[C@H]1OC(=O)C[C@H](O)CC[C@@](C)(O)[C@@H](OC(C)=O)/C=C/[C@@H]1C,inactive
13,CN(C)[C@@H]1C(=O)C(C(N)=O)=C(O)[C@@]2(O)C(=O)C3=C(O)c4c(O)ccc(Cl)c4[C@@](C)(O)C3C[C@@H]12 (stereo partly specified),inactive
14,CC(=O)O[C@H]1C[C@]2(O)[C@@H]3CC[C@@H]4C[C@@H](O)CC[C@]4(C)[C@H]3CC[C@]2(C)[C@H]1c1ccc(=O)oc1,inactive
15,CN1CCC2=C(C1)c1ccccc1Cc1ccccc12,inactive
16,C=C(C)C(=O)O[C@H]1[C@@H]2[C@H](C)C(=O)O[C@@H]2C[C@@H](C)[C@@H]2C=CC(=O)[C@]21C,inactive
17,CCOc1ccc(Oc2ccc(OCc3cc(F)ccc3F)cc2)c(N)c1,inactive

row,SMILES,Potency
1,CCN1C[C@]2(COC)CC[C@H](O)[C@@]34C5C[C@@H]6[C@@H](OC)C[C@@](OC(C)=O)(C5[C@@H]6OC(C)=O)[C@H]([C@H](OC)C23)[C@@H]14 (stereo partly specified),inactive
2,CC(C)[C@H](NC(=O)c1nn(Cc2ccc(F)cc2)c2ccccc12)C(N)=O,inactive
3,CCCN(CCC)[C@@H]1CCc2ccc3[nH]c(C#N)cc3c2C1,inactive
4,Cc1ccc2c(c1)[C@H]1CN(C)CC[C@H]1N2C(=O)CSc1nnnn1-c1ccc(Cl)cc1,inactive
5,COC1CCCC(C)OC(=O)Cc2cc(O)cc(O)c2C(=O)C1 (stereo unspecified),inactive
6,C[C@]12CC[C@H](O)C[C@@H]1CC[C@@H]1[C@@H]2CC[C@]2(C)C(=O)CC[C@@H]12,inactive
7,CC(=O)OC[C@]12[C@H](OC(C)=O)C(=O)[C@@H]3[C@@H](O)[C@@]14O[C@@]3(C)COC(=O)c1cccnc1[C@@H](C)[C@H](C)C(=O)O[C@@H]([C@H](OC(C)=O)[C@@H]2OC(C)=O)[C@]4(C)O,inactive
8,C#C[C@]1(O)CC[C@H]2[C@@H]3CC[C@H]4Cc5nc6nc7ccccc7n6cc5C[C@]4(C)[C@H]3CC[C@@]21C,inactive
9,CN1C(=O)N(c2ccc(C#N)c(C(F)(F)F)c2)C(=O)[C@@]1(CO)c1ccccc1,inactive
10,CCCCCn1cc(C(=O)Oc2cccc3cccnc23)c2ccccc21,inactive
11,COc1cc(O)c2c(c1)CCC[C@@H](O)[C@H](O)C(=O)/C=C\C[C@H](C)OC2=O,inactive
12,COc1cc(C(=O)N2CC[C@@H](O)[C@@H](N)C2)cc2nc(-c3cc4ccccc4n3CC3CC3)n(C)c12,inactive
13,C[C@]12CC[C@H](O)C[C@@H]1CC[C@@H]1[C@@H]2CC[C@]2(C)[C@@H](C3=CC(=O)OC3)CC[C@]12O,inactive
14,COC(=O)C12C(=O)C(C)(O)C(=O)C1(C)C(C)=CC1C34CCC(OC3=O)C(C)(C)C4CCC12C (stereo unspecified),inactive
15,CC1=CC2OC3CC(O)[C@](C)([C@@]2(C)C(O)C1=O)[C@]31CO1 (stereo partly specified),inactive
16,CN1Cc2c(ccc3c2OCO3)[C@@H]2[C@H]1c1cc3c(cc1C[C@@H]2O)OCO3,inactive
